Assay outcomes deposited in PubChem BioAssay by several laboratories.
The list is not random: actives were taken first. Their share in the collection is about 2.3%.
beta cell repl: induces beta-cell replication in MIN6 cells; 330,000 tested, 0.29% active; proliferation, % at 10 µM; MIN6 cells proliferation, ATPlite luminescence, 48 h; cells starved in 0.2% serum; 100% = growth in 10% serum;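 active means compounds whose signal lies at least 3.5 SD above the mean of all wells on their plate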;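 further: 0% = DMSO-treated cells in low-serum medium and 100% = 10% serum control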
H9c2 protect: protects H9c2 cardiomyocytes from peroxide injury; H2O2 injury protection, ATPLite, 2 h; protection from H2O2 cell death, % at 20 µM; 360,000 tested, 0.63% active; AID 588492;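 active means compounds giving at least 50% protection of heart cells from peroxide-induced death in the single-dose screen, raw or plate-pattern-corrected value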;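 further: 0% = DMSO wells with peroxide and 100% = DMSO wells without peroxide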
aDG glyco act: alpha-DG glycosylation activation; AID 624168; activation, % at 10 µM; 360,000 tested, 0.22% active; Pro5-aDG cells, alpha-DG glycosylation AlphaScreen (IIH6); 0% Pro5, 100% B10-LARGE cell signal;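 active means activation of at least 8% versus controls, or a plate z-score of at least 8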;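 further: Pro5 are CHO cells carrying HIG-tagged alpha-DG that lacks glycosylation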
FAS TE block: blocks the thioesterase domain of human fatty acid synthase | P49327 | recombinant FAS-TE, OMFH fluorogenic substrate, fluorescence endpoint | inhibition, % at 15 µM | 360,000 tested, 0.67% active;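 active means compounds whose normalised, plate-corrected inhibition of enzyme fluorescence in the single-dose primary screen is 50% or more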;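 further: 0% = DMSO with enzyme and 100% = substrate without enzyme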
m-calpain inh: inhibitors of pig calpain II; inhibition, % at 16 µM; purified calpain II, fluorogenic peptide substrate, 30 min; 220,000 tested, 0.37% active;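 active means inhibition above about 50%, limit read from the data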
TAG inh: reduces triacylglycerol accumulation in H9c2 cells; Nile Red lipid (TAG) fluorescence; cells loaded with 200 µM oleic acid; inhibition, % at 12.5 µM; 230,000 tested, 0.66% active; AID 651582;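 active means pattern-corrected inhibition of lipid staining of at least 50% with the nuclear-stain viability signal not falling by more than 50%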;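 further: 0% = DMSO wells and 100% = triacsin C control wells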
An asterisk follows results filed as active; nt = no result shown.

SMILES	beta cell repl	H9c2 protect	aDG glyco act	FAS TE block	m-calpain inh	TAG inh
CCOC(=O)C1=c2s/c(=C\c3ccncc3)c(=O)n2C(N)=C(C(=O)OC)C1c1ccncc1 (centres undefined)	-2	68*	0	-4	-93	-1
CCCc1cc(=O)[nH]c2nnc(SCC(=O)NC3CCCCC3)n12	-4	-1	0	-4	nt	14
Cc1nc2ccccc2c(=O)n1/N=C/c1c(O)ccc2oc3c(c12)CCCC3	-3	100*	1	23	-43	-16
Cc1ccc2cc3cc(C(=O)NCCCN4CC(C)CC(C)C4)oc3nc2c1 (centres undefined)	-7	-9	1	-4	nt	nt
Oc1c(Br)cc(Cl)cc1C=Nc1ccccc1Br	-4	72*	0	-14	1	-10
O=c1[nH]nc(-c2ccc(NCCCO)c([N+](=O)[O-])c2)c2ccccc12	3	58*	0	-7	nt	nt
Oc1ccc(N=Nc2cccc(Cl)c2)cc1C=Nc1ccc(N2CCOCC2)cc1	nt	66*	0	6	30	nt
CCCCN1C2=C(C(=O)CCC2)C(c2ccc(Cl)c(Cl)c2)C2=C1c1ccccc1C2=O (centres undefined)	-5	20	0	25	-40	60*
CCC(C)C(NC(=O)c1ccccc1NC(=O)c1ccc(OC)cc1)C(=O)NCc1ccco1 (centres undefined)	4	8	0	-10	-121	nt
CC(C)(C)OC(=O)N1CCC[C@H]1c1nnc(SCC(=O)Nc2ccc(Br)cc2)o1	1	60*	0	1	-19	-11
O=C(Nc1nnc(S(=O)(=O)Nc2ccccc2)s1)C1CCCCC1	-5	-2	0	0	nt	-7
O=C(c1cc(COc2c(F)cccc2F)on1)N(Cc1ccccc1)CC1CC1	-3	-12	0	20	nt	nt
O=C(CCS(=O)(=O)c1ccc(F)cc1)Nc1nc(-c2ccccn2)cs1	-4	29	2	-5	nt	nt
CN1CCN(c2ccc([N+](=O)[O-])cc2/C=N/NC(=O)c2cccc([N+](=O)[O-])c2)CC1	-2	nt	nt	nt	19	nt
COCCn1c(SCc2ccccc2F)nc2ccccc2c1=O	-4	-3	0	10	51*	-12
CC(C)(C)c1cc(/C=C2\NC(=O)NC2=O)cc(C(C)(C)C)c1O	-4	4	0	8	nt	nt
COC(=O)CC(NC(=O)c1ccco1)c1cccc2ccccc12 (centres undefined)	1	9	0	-4	-21	-28
CC(=O)N1c2ccc(S(=O)(=O)NCCC(=O)Nc3ncccc3C)cc2CC1C (centres undefined)	-4	0	0	-8	nt	nt
CC(C)(C)NC(=O)C[C@H]1C[C@H](C(=O)N2CCCCC2)[C@@]2(CCc3ccccc3)c3[nH]c4cc(-c5ccco5)ccc4c3CCN2C1=O	nt	-7	0	21	nt	28
CCOC(=O)C1CCN(C(=O)COc2ccc3c(C)cc(=O)oc3c2)CC1	-4	2	0	4	nt	9
CCOc1ccccc1/C=N/NC(=O)c1c(C)nc2ccc(Br)cn12	-3	2	0	7	nt	nt
CC1OC(=O)c2cc3ccccc3nc21 (centres undefined)	nt	-4	0	-6	nt	-6
O=C(CCCCCCN1C(=O)c2ccccc2C1=O)N1CCC(c2ccccc2)C1 (centres undefined)	-1	-3	0	14	53*	3
CC(=O)N=c1c(C#N)cc2c(=O)n3ccccc3nc2n1CCCOC(C)C	0	4	0	13	13	-4
CC(C)(C)c1ccc(OCC(=O)Nc2ccc3c4c(cccc24)C(=O)NC3=O)cc1	nt	60*	0	-3	-170	7
SMILES	beta cell repl	H9c2 protect	aDG glyco act	FAS TE block	m-calpain inh	TAG inh
COc1cc(-c2cc(C(=O)Nc3ccc(O)cc3)c3ccccc3n2)cc(OC)c1OC	-4	18	0	3	-34	-12
N/C(=N\NS(=O)(=O)c1ccccc1)c1ccccn1	-2	51*	0	-5	nt	2
CCCOn1c(OCC(C)C)nc2ccccc2c1=O	-1	6	0	8	-11	12
CN(C)S(=O)(=O)c1ccc(Cl)c(NC(=O)CNC2(C)CCS(=O)(=O)C2)c1 (centres undefined)	-3	3	0	-7	nt	-14
Oc1c(N=Nc2ccccn2)ccc2ccccc12	-6	-8	-1	19	17	70*
CN1CCN(CCc2nc3cc(NC(=O)c4ccco4)ccc3n2C)CC1	2	0	0	-2	54*	-1
CCOC1=C2[C@@H](CN(S(=O)(=O)c3ccccc3C)[C@H]2c2ccc(Cl)cc2)[C@H]2C(=O)N(C3CCCCC3)C(=O)[C@H]2C1	nt	nt	0	nt	nt	nt
CCCNC(=O)C1(C)CCN(C(=O)C(c2ccccc2)c2ccccc2)C1 (centres undefined)	nt	-5	0	-3	nt	-22
COc1ccc(/C=N/NC(=O)c2sccc2OCc2ccc(F)cc2)cc1OC	-3	53*	0	16	-13	-7
CCOC(=O)CN(C(=O)CSc1nnc2c(n1)[nH]c1ccc(F)cc12)c1ccccc1	1	11	0	15	59*	-1
Cc1cccc(C)c1OCCn1nc(C(=O)O)c2ccccc2c1=O	0	57*	0	3	4	12
CCCc1ccc(Oc2cn[nH]c2-c2ccc(O)c(C)c2O)cc1	-4	-22	1	-152	53*	nt
CC(C)C(=O)N1CCN(c2ccccc2N)CC1	0	11	0	-7	81*	3
COc1ccccc1NC(=O)NC1(C(=O)NCC2CCCO2)CCCCC1 (centres undefined)	0	-4	0	-5	nt	nt
O=C(N/N=C\c1ccccn1)c1cccc(C(=O)N/N=C\c2ccccn2)n1	0	54*	0	-5	nt	8
CCCNC(=O)C1(C)CCN(Cc2cc(C(F)(F)F)ccc2Cl)C1 (centres undefined)	nt	-4	0	5	nt	-5
CC(C)(C)OC(=O)CNC(=O)c1[nH]cnc1C(=O)NC(c1ccccc1)c1ccccc1	-9	59*	0	22	nt	2
CCOC(=O)C1CCN(c2cc3c(cc2NC(=O)c2ccccc2)n(C)c(=O)n3C)CC1	0	66*	-1	4	nt	nt
O=C1C(=O)c2ccccc2C(O)=C1CCCCl	-6	-15	3.8*	-5	18	111
COc1cc2c(cc1OC)C1=C(C#N)CC/C(=N\S(=O)(=O)c3ccccc3)N1CC2	8	-4	0	12	-15	6
O=[N+]([O-])c1ccc(NC2CCCC2)cc1	-1	-3	0	3	24	nt
COc1cccc(C(=O)NCCS(=O)(=O)N2CC(C)CC(C)C2)c1 (centres undefined)	-3	-3	0	2	nt	6
c1ccc(/N=C2\N=C(Nc3ccccn3)c3ccccc32)nc1	-7	11	0	10	nt	51*
CC(C)(C)c1nnc2sc(SCC(=O)c3ccc(Cl)cc3)nn2c1=O	-4	4	0	51*	20	nt
